# Test results reported in paper PMC7862700, “An all-to-all approach to the identification of sequence-specific readers for epigenetic DNA modifications on cytosine”.
# Legend:
# Assay in all cases: DAPPL (digital affinity profiling via proximity ligation, sequencing); 10 mM Tris-HCl pH 7.5, 50 mM NaCl, 1 mM DTT, 4% glycerol, room temperature, 30 min; GST-TFs on glutathione beads, 16-mer random dsDNA library, 0.1% formaldehyde crosslink after washing; high values mean tight binding
# Conditions in all cases: protein: recombinant; tags: N-terminal GST; dsDNA, one strand shown
# FLI1 = molecular target: T1, FLI1 (Homo sapiens, UniProt Q01543 1-452)
# T1 sequence: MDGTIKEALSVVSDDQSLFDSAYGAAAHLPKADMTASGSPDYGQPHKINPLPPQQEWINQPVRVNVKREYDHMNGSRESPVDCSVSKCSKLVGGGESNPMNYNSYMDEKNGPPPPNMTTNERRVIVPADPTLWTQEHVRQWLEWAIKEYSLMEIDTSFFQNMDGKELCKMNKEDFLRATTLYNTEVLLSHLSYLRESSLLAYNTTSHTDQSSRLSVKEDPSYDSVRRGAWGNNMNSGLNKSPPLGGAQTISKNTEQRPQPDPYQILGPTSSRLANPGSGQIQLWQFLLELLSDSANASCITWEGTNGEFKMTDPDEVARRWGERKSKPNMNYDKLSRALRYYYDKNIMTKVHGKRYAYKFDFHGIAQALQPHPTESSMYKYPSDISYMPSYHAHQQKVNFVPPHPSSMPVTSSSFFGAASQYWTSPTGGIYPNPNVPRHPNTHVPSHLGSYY
# Method in brief: (§1)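 After expression in yeast as GST fusions, human transcription factors were bound to glutathione beads, DNA-barcoded and mixed with a tag-only sample. The pools were incubated with 200 nmole of a 16-mer random double-stranded DNA library in Tris/NaCl/DTT/glycerol buffer (30 min, room temperature), washed and crosslinked with 0.1% formaldehyde. Proximity ligation with BsaI/T4 ligase ran for 1 h at 37 °C, before PCR amplification and sequencing on an Illumina NextSeq500. Binding signal is a hexamer's read frequency for a factor divided by its frequency for the tag-only sample.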
# ELK1 = molecular target: T2, ELK1 (Homo sapiens, UniProt P19419 1-428)
# T2 sequence: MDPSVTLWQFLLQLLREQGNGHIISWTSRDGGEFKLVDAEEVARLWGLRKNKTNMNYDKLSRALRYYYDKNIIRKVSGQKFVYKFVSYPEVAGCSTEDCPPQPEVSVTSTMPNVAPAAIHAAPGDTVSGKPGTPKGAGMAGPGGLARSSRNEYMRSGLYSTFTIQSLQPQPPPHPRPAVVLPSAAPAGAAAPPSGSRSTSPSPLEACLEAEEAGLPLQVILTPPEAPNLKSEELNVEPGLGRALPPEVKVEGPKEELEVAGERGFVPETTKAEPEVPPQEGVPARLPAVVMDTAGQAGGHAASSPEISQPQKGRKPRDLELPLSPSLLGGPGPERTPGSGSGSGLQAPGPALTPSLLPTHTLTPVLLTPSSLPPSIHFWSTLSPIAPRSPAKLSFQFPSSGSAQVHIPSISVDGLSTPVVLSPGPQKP
# Method in brief: as §1
# GABPA = molecular target: T3, GABPA (Homo sapiens, UniProt Q06546 1-454)
# T3 sequence: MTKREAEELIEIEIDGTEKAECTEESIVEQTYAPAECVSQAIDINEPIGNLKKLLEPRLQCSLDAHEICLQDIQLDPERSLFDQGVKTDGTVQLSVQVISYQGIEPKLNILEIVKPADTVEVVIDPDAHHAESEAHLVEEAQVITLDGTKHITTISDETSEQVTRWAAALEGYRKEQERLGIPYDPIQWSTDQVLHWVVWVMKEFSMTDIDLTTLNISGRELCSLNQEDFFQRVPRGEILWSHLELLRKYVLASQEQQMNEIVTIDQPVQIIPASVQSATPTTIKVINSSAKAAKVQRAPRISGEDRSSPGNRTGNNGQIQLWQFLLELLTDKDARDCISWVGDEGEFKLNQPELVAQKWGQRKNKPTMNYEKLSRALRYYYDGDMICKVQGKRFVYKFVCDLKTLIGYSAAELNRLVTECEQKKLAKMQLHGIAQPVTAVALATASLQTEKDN
# Method in brief: as §1
# ERG = molecular target: T4, ERG (Homo sapiens, UniProt P11308 1-479)
# T4 sequence: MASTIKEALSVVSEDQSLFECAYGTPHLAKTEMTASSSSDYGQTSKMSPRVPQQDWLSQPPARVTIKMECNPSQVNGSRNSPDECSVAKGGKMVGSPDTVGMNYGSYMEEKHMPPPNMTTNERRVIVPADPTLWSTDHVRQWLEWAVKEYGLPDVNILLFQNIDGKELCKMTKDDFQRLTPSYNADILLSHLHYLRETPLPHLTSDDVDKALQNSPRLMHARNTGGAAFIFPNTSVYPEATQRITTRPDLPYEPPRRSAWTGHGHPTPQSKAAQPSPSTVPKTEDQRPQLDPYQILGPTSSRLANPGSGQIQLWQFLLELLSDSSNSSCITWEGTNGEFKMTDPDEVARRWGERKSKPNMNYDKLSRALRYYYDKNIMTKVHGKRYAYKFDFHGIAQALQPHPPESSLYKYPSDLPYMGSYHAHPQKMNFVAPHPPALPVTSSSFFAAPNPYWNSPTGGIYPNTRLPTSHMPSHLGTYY
# Method in brief: as §1
# ELF1 = ELF1 (Homo sapiens, UniProt P32519 1-619)
# ELF1, sequence (P32519 whole entry): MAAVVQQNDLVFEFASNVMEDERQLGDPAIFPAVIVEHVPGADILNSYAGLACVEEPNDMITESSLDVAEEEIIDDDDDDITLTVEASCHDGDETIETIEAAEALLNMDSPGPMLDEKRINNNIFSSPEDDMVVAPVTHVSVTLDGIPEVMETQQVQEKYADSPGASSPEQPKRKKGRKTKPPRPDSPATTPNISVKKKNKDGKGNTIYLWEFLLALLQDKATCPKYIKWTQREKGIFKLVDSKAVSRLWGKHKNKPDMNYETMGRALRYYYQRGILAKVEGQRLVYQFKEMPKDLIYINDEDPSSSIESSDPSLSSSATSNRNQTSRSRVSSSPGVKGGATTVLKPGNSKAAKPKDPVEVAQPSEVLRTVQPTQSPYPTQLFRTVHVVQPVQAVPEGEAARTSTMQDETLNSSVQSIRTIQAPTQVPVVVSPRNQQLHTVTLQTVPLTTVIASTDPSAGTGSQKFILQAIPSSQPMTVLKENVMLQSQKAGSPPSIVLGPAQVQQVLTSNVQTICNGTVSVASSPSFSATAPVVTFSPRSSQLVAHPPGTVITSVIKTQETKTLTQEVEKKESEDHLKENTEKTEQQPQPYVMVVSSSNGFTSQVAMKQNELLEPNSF
# Method in brief: as §1
# EHF = molecular target: T5, EHF (Homo sapiens, UniProt Q9NZC4 1-300)
# T5 sequence: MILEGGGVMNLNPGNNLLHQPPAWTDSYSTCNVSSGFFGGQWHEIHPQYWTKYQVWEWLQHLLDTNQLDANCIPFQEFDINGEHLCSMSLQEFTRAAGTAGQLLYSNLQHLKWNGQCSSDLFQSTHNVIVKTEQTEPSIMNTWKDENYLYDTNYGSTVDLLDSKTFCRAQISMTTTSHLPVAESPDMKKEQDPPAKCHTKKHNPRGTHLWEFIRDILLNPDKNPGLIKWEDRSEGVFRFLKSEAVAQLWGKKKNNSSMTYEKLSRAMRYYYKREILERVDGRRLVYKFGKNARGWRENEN
# Method in brief: as §1
# SPI1 = SPI1 (Homo sapiens, UniProt P17947 1-270)
# Method in brief: as §1
# SPIB = SPIB (Homo sapiens, UniProt Q01892 1-262)
# SPIB, sequence (Q01892 whole entry): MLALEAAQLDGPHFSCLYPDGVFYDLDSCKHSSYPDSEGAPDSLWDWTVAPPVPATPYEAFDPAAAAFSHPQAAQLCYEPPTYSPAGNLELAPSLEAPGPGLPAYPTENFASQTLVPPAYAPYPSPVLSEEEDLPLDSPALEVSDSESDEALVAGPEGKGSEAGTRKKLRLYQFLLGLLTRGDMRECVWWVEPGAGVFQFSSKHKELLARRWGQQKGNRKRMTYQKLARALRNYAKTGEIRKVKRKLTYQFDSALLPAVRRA
# Method in brief: as §1
# ELK3 = molecular target: T6, ELK3 (Homo sapiens, UniProt P41970 1-407)
# T6 sequence: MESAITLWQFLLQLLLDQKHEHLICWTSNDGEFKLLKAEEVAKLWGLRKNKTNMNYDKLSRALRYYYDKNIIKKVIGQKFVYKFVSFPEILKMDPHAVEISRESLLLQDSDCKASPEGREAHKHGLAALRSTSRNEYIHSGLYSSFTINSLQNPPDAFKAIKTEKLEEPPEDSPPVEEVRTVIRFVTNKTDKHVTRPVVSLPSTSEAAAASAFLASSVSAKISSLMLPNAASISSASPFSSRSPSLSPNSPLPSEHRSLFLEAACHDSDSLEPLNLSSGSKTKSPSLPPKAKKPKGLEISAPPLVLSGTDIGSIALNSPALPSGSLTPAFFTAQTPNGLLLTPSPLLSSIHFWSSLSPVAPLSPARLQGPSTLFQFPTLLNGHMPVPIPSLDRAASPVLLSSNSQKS
# Method in brief: as §1
Sequence,binding signal (FLI1),binding signal (ELK1),binding signal (GABPA),binding signal (ERG),binding signal (ELF1),binding signal (EHF),binding signal (SPI1),binding signal (SPIB),binding signal (ELK3)
TTCACG,"1.48 fold enrichment (6-mer frequency, TF over GST control)","1.44 fold enrichment (6-mer frequency, TF over GST control)","1.41 fold enrichment (6-mer frequency, TF over GST control)","1.37 fold enrichment (6-mer frequency, TF over GST control)","1.38 fold enrichment (6-mer frequency, TF over GST control)","1.29 fold enrichment (6-mer frequency, TF over GST control)","1.3 fold enrichment (6-mer frequency, TF over GST control)","1.31 fold enrichment (6-mer frequency, TF over GST control)","1.42 fold enrichment (6-mer frequency, TF over GST control)"
CTCTCA,"1.49 fold enrichment (6-mer frequency, TF over GST control)","1.47 fold enrichment (6-mer frequency, TF over GST control)","1.52 fold enrichment (6-mer frequency, TF over GST control)","1.36 fold enrichment (6-mer frequency, TF over GST control)","1.38 fold enrichment (6-mer frequency, TF over GST control)","1.36 fold enrichment (6-mer frequency, TF over GST control)","1.38 fold enrichment (6-mer frequency, TF over GST control)","1.44 fold enrichment (6-mer frequency, TF over GST control)","1.57 fold enrichment (6-mer frequency, TF over GST control)"
TGCTGG,"1.08 fold enrichment (6-mer frequency, TF over GST control)","1.09 fold enrichment (6-mer frequency, TF over GST control)","1.08 fold enrichment (6-mer frequency, TF over GST control)","1.01 fold enrichment (6-mer frequency, TF over GST control)","1.11 fold enrichment (6-mer frequency, TF over GST control)","1.11 fold enrichment (6-mer frequency, TF over GST control)","1.19 fold enrichment (6-mer frequency, TF over GST control)","1.1 fold enrichment (6-mer frequency, TF over GST control)","1.14 fold enrichment (6-mer frequency, TF over GST control)"
GCCTTA,"1.15 fold enrichment (6-mer frequency, TF over GST control)","1.21 fold enrichment (6-mer frequency, TF over GST control)","1.26 fold enrichment (6-mer frequency, TF over GST control)","1.21 fold enrichment (6-mer frequency, TF over GST control)","1.17 fold enrichment (6-mer frequency, TF over GST control)","1.11 fold enrichment (6-mer frequency, TF over GST control)","1.13 fold enrichment (6-mer frequency, TF over GST control)","1.27 fold enrichment (6-mer frequency, TF over GST control)","1.15 fold enrichment (6-mer frequency, TF over GST control)"
ATTTTT,"1.14 fold enrichment (6-mer frequency, TF over GST control)","1.14 fold enrichment (6-mer frequency, TF over GST control)","1.13 fold enrichment (6-mer frequency, TF over GST control)","1.1 fold enrichment (6-mer frequency, TF over GST control)","1.14 fold enrichment (6-mer frequency, TF over GST control)","1.22 fold enrichment (6-mer frequency, TF over GST control)","1.18 fold enrichment (6-mer frequency, TF over GST control)","1.19 fold enrichment (6-mer frequency, TF over GST control)","1.12 fold enrichment (6-mer frequency, TF over GST control)"
TGATCT,"1.21 fold enrichment (6-mer frequency, TF over GST control)","1.33 fold enrichment (6-mer frequency, TF over GST control)","1.18 fold enrichment (6-mer frequency, TF over GST control)","1.22 fold enrichment (6-mer frequency, TF over GST control)","1.18 fold enrichment (6-mer frequency, TF over GST control)","1.22 fold enrichment (6-mer frequency, TF over GST control)","1.15 fold enrichment (6-mer frequency, TF over GST control)","1.28 fold enrichment (6-mer frequency, TF over GST control)","1.23 fold enrichment (6-mer frequency, TF over GST control)"
GGGCCT,"1.26 fold enrichment (6-mer frequency, TF over GST control)","1.29 fold enrichment (6-mer frequency, TF over GST control)","1.3 fold enrichment (6-mer frequency, TF over GST control)","1.16 fold enrichment (6-mer frequency, TF over GST control)","1.27 fold enrichment (6-mer frequency, TF over GST control)","1.27 fold enrichment (6-mer frequency, TF over GST control)","1.15 fold enrichment (6-mer frequency, TF over GST control)","1.23 fold enrichment (6-mer frequency, TF over GST control)","1.32 fold enrichment (6-mer frequency, TF over GST control)"
